In all, about 48,000 compounds went through this assay and about 13,000 (27%) showed an effect of 50% or more. This is one part of the list.

The test system of this experiment is Wolbachia pipientis. Nature of the experiment: Anti-Wolbachia Cell-Based Screen. More on the design: scale not given: in the data most compounds retested in dose-response had high values. Type of experiment: functional. Particulars: 5 µM.
Consider `Cc1ccc(C(=O)NS(=O)(=O)c2cc(Cl)ccc2Cl)c(=O)[nH]1`, for which the “Percent Effect” value is recorded as 0.2464%. On to `CC(C)(C)OCC1CN(CC2CC2)S(=O)(=O)c2cnccc2O1` (stereo unspecified), for which the “Percent Effect” value is on record as 96.42%. Under `CCN(Cc1noc(C(C)(C)C)n1)Cc1ccc(C#N)cc1F` stands -6.556%. In the case of `Cc1csc(C2CCCCN2C(=O)c2cn[nH]c2C)n1` (stereo unspecified), the “Percent Effect” value is on record as 83.45%. Regarding `O=C(c1ncoc1-c1ccco1)N(Cc1ccco1)CC1CCCO1` (stereo unspecified), the “Percent Effect” value is 1.49%. As to `Cn1cc(CN2C[C@@H](N3CCCC3=O)[C@H]3OCCC[C@H]32)cn1`, the “Percent Effect” value is recorded as 16.86%.

Regarding `CC(=O)N1CCC(Cc2cnc(Nc3cc(C)on3)cn2)CC1`, the “Percent Effect” value is given as 121.6%.

For the molecule `CC(C)CN1CCC(C(=O)NCCNC(=O)c2ccco2)CC1`, the “Percent Effect” value is listed as -4.338%.

Consider `O=C(c1cnc(C2CC2)nc1)N1CCC(N2CCC(O)CC2)CC1`, for which the “Percent Effect” value is listed as -12.63%. On to `COCC(=O)N1CCC2(CC1)CC(CC(=O)NC1CC1)c1ccccc12` (stereo unspecified), for which the “Percent Effect” value is -16.01%. Under `COc1c(C)cc(CNCc2ccnc(N3CCOCC3)c2)cc1C.Cl` stands 93.56%; under `O=C(N[C@@H]1CCN(c2nccc3ccccc23)C[C@H]1O)c1cnccn1`, -5.026%; under `O=C(c1ccoc1)N1CCCn2nnc(COCC3CC3)c2C1`, -7.176%. Under `Cc1noc([C@H]2CC[C@@H]3[C@@H](CCN3c3ncccn3)O2)n1` stands 101.9%. In the case of `CN(C)C(=O)c1cc(-c2cnc(N)nc2)nc2cc(F)ccc12`, the “Percent Effect” value was 2.349%. For `O=C(CCNc1ncc2c(n1)CCN2c1ccccc1)N1CCCC1`, the “Percent Effect” value is recorded as 15.12%.

As to `O=C(c1cc(Br)c[nH]1)N1CCN(Cc2ccco2)CC1`, the “Percent Effect” value came out at -4.103%. Under `c1nc(CSc2nnc(C3CC3)s2)cs1` stands -11.09%; under `O=C1NC2(CCc3ccccc31)CCN(C(=O)c1cccnc1)C2` (stereo unspecified), 113.1%. As for `COc1c(CNC2CCOc3ccccc32)c(C(C)C)nn1C` (stereo unspecified), the “Percent Effect” value is given as -0.8821%.

With `COc1cc(CN2CC(=O)N(c3ccc(C)cc3)CC2C)cc(OC)c1` (stereo unspecified), the “Percent Effect” value is -3.228%.

As for `Cc1ccccc1CNC(=O)c1ccccc1-n1cnc(CN)c1`, the “Percent Effect” value is 128.9%. As to `CS(=O)(=O)N1CCCC12CCCN(c1nccs1)C2` (stereo unspecified), the “Percent Effect” value stood at 4.667%. Regarding `O=C(Nc1c(F)cccc1Oc1ccccc1)C1CCS(=O)(=O)C1` (stereo unspecified), the “Percent Effect” value is 2.058%. Take `Fc1cccc2ncnc(NCCCc3ccncc3)c12`: the “Percent Effect” value stood at -47.88%. `CCN(C(=O)CNC1CCc2ncnn2C1)C1=CCCCC1` (stereo unspecified): the “Percent Effect” value is -6.833%. On to `CCCNC(=O)CCC(=O)N1CCC(c2n[nH]c(C3CC3)n2)CC1`, for which the “Percent Effect” value was -17.72%. Under `Cc1cn2c(=O)c(-c3ccnc(N4CCC[C@@H]4CO)n3)cnc2s1` stands 87.72%. Turning to `CN(C)c1cnnc(N2CCN(C(=O)CCC3CCCCC3)CC2)c1`, the “Percent Effect” value is 3.23%.

Regarding `CC1CN(Cc2ccccc2)CCCN1CCNS(C)(=O)=O` (stereo unspecified), the “Percent Effect” value was 2.156%.

As for `COc1ccc(C2CCCN2c2ccc(C#N)cn2)c(OC)c1` (stereo unspecified), the “Percent Effect” value is 3.649%. For the molecule `CCC(=O)N1CCCN(C(=O)C2SCCc3sccc32)CC1` (stereo unspecified), the “Percent Effect” value is 13.84%.

Regarding `CC(C)[C@@H]1CN(Cc2cnc3c(S(C)(=O)=O)cnn3c2)C[C@H]1N(C)C`, the “Percent Effect” value turned out to be -1.352%. For the molecule `COc1ccc(C(C(=O)O)N(C)CCN2CCOCC2)c(C)c1` (stereo unspecified), the “Percent Effect” value worked out at 5.185%. With `N#Cc1cnc(NCc2ccc(C(=O)NC3CC3)cc2)c(Cl)c1`, the “Percent Effect” value is -6.229%. Under `CCOCCC(=O)N1CC(=O)Nc2cc(Br)ccc21` stands 10.79%; under `CC(C)C1CN(S(=O)(=O)N2CCCC2)CCCN1Cc1ccc(F)cc1` (stereo unspecified), -9.548%; under `COCC(=O)N1C[C@H]2CCC[C@@]2(COC)C1`, 91.12%. Consider `Cc1ccc(C2=CCN(C(=O)C3CCN(C)C(=O)C3)CC2)cc1` (stereo unspecified), for which the “Percent Effect” value was found to be 92.67%. For the molecule `CCN1CC(CN(C)Cc2nc(-c3cccc(Cl)c3)oc2C)CC1=O` (stereo unspecified), the “Percent Effect” value was determined as 102.8%. Under `CN(Cc1cc(Br)cn1C)C(=O)Cc1cccnc1` stands -0.2173%; under `COCCN1C(=O)[C@H]2CC[C@@H]1CN(c1ncccn1)C2`, -42.86%. With `Cc1ccccc1CN1CCC(NCC2CNc3ccnn3C2)CC1` (stereo unspecified), the “Percent Effect” value was 8.316%. For `CC(C)(C)c1ccc(C2(C(=O)NCCS(C)(=O)=O)CC2)cc1` the value was 2.157%; for `COc1nccnc1-c1cc(NC2CCCC2)nc2[nH]ccc12`, -1.982%; for `CC(C)CCn1cc(C(C(=O)O)N2CCCN(C3CCCC3)CC2)cn1` (stereo unspecified), 99.16%.

The values are drawn from ChEMBL document CHEMBL3988442, “University of Dundee, Small-Polar-MMV Screening Library” (2021).
